Most compounds without a hit are left out; they make up all but 1% or so of the library.
GPT2 inhibitor – Primary qHTS assay for inhibitors of Glutamate pyruvate transaminase 2 (GPT2) | Alanine aminotransferase 2 (Homo sapiens), Q8TD30 | Recombinant GPT2, coupled pyruvate oxidase/HRP Amplex Red fluorescence | Potency, µM (series often up to 57.7 µM), without a hit: top-dose activity change, negative = inhibition, hits mostly inhibitors | 0.25% of 100,000 active | AID 1671188, 2021; note: potency is the fitted concentration of half-maximal effect; nearly all actives have a fitted effect of over 60% in size
Target sequence (Q8TD30 whole entry, looked up): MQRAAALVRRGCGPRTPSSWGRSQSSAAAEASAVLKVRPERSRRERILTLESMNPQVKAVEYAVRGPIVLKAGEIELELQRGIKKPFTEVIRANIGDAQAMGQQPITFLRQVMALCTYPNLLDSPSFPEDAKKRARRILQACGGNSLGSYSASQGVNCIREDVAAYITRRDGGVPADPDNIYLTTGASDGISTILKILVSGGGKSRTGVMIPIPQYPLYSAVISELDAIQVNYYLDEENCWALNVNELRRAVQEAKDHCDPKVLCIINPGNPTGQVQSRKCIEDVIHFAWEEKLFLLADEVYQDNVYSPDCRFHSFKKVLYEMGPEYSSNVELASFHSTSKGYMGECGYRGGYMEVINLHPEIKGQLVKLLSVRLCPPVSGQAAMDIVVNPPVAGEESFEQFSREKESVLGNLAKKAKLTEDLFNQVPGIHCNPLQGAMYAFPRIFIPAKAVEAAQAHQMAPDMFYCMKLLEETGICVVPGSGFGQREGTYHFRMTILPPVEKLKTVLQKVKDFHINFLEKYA
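Recombinant GPT2 (10ng/uL) with 250uM a-KG and 2mM L-alanine, 30 min at room temperature, in HEPES pH 7.5 buffer. Pyruvate detected by pyruvate oxidase/HRP/Amplex Red fluorescence after 30 min in the dark; AOA (50uM) as positive control.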
SNCA expr inh – Primary qHTS assay for inhibitors of alpha-synuclein gene (SNCA) expression; HEK-293 SNCA-luciferase knock-in, luminescence, 24 h; Potency, µM (series often up to 57.2 µM), for inactives: top-dose activity change, negative = inhibition, hits mostly inhibitors; 0.17% of 140,000 active;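 note: potency is the fitted concentration of half-maximal effect; plate controls were DMSO cells for no effect and cell-free wells for full effect; nearly all actives have a fitted effect of over 45% in size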
SNCA viab count – GF-AFC viability counterscreen for inhibitors of alpha-synuclein gene (SNCA) expression | HEK-293-SNCA-luc viability, GF-AFC fluorescence, 24 h | Potency, µM (highest dose often 57.1 µM), without a hit: at the top dose activity change, negative = cytotoxicity, most hits filed as cytotoxic | 0.12% of 150,000 active | AID 1671193, 2021;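 note: potency is the fitted concentration of half-maximal effect; 0% = DMSO-treated cells and -100% = medium-only wells without cells; nearly all actives have a fitted effect of over 30% in size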
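HEK-293-SNCA-luc cells (1500/well) plated 24 h, then exposed 24 h to a dilution series; GF-AFC added 30 min at 37C, fluorescence 405/540 nm; normalised to medium-only and DMSO wells, Hill fit.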
IP6K1 inhibitor – Primary qHTS assay for small molecule inhibitors of Inositol hexaphosphate kinase 1 (IP6K1). Inositol hexakisphosphate kinase 1 (Homo sapiens), Q92551. IP6K1 kinase, ADP-Glo luminescence, 2 h; stronger effect = lower value. activity change, % (series mostly up to about 58 µM). 0.81% of 140,000 active. AID 1645851, 2021; in the data active = activity change below about -25%
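ADP-Glo luminescence measures ADP made by human IP6K1 during a 2 h RT reaction with ATP/IP6 (mix at 1.3 mM/130 uM); top library doses 57.5 and 19.1 uM final.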
Starred values were filed as active, the others as inactive; i = inactive; ? = inconclusive; · = not tested or not shown; ! = not confirmed by another sample; [ ] = another dose, or the depositor's remark. Unless noted, calls come from the whole dose curve; as a rule, active = well fitted curve in the direction sought with a large enough effect; inconclusive = small, poorly fitted or top-dose-only effect, or another doubt; inactive = no such curve, though single readings can be large; an effect the other way counts as inactive or inconclusive. Unless noted, % is set by controls: 0 for no effect and ±100 for the full control effect.

SMILES | GPT2 inhibitor | SNCA expr inh | SNCA viab count | IP6K1 inhibitor
O=C(NCC1CC1)C1CCCCN1Cc1ccc(-c2cccs2)cc1 (configuration not stated) | 2% | -25% | 11%[12.5 µM] | -18
O=c1c(O)c(-c2ccc(O)cc2)oc2cc(O)cc(O)c12 | 24µM* | 2% | -17% | ·
CNC(=O)c1cc(C2CC2)nc2c1c(C1CCN([S+](=O)([O-])c3c(C)noc3C)C1)nn2C (configuration not stated) | · | · | · | -1
CCc1nn(CC(=O)NCCCc2ccccc2)c(=O)c2cc3ccccc3n12 | · | 28µM* | 4% | 8
CO[C@H]1C=CC=C(C)C(=O)NC2=CC(=O)C(NCCN(C)C)=C(C[C@@H](C)C[C@H](OC)[C@@H](O)[C@@H](C)C=C(C)[C@@H]1OC(N)=O)C2=O | 31µM* | 0.054µM* | ? | ·
O=C1NC(=O)/C(=C/c2ccc3nccnc3c2)S1 | i | 33% | 2% | ·
Cc1ccc(-c2ccc(CCC(=O)O)n2-c2ccc(C)c(Cl)c2)cc1 | · | 49% | 4% | -23
CCN(CC)C(=O)/C(C#N)=C/c1cc(O)c(O)c([N+](=O)[O-])c1 | 8.9µM* | -18%[25.6 µM] | -13%[23.9 µM] | -23
Cc1ccc(-n2ncc3c(N4CCCCC4)ncnc32)cc1 | · | 0.89µM* | 3% | 14
CCC(Sc1nc2nccnc2c(=O)n1Cc1ccccc1Cl)C(=O)NC1CCCCC1 (configuration not stated) | · | 3.5µM* | ? | 29
COc1ccc(C(=O)N2CCC(c3nc(-c4cccn4C)no3)CC2)c(OC)c1 | -6% | -2% | 1% | 12
O=C(CCc1nc2cccnc2n1-c1ccccc1)Nc1ccc(Cl)c(Cl)c1 | · | 7.1µM* | -29% | -7
COc1ccccc1N1CCN(S(=O)(=O)c2ccc(F)c(C(=O)Nc3ccc(Cl)cc3C(F)(F)F)c2)CC1 | · | -2% | 7% | -34*
COc1ccc(Nc2nc(-c3c(C)noc3C)cc3cc(CN(C)C)oc23)cn1 | i | 11%[87.6 µM] | ? | 25
CCOC(=O)C1c2c(OC)ccc3c2C(=CC(C)(C)CO3)CN1Cc1nccn1C (configuration not stated) | · | · | · | 7
COc1ccc(Nc2cc3c(cn2)CN(Cc2ccncc2)CCN3)cn1 | 5%[88.5 µM] | -23%[87.6 µM] | -11%[87.6 µM] | -9
O=C(Cc1c[nH]c2ncc(-c3ccccc3)cc12)N1CCCC1 | -27%[88.5 µM] | -20%[87.6 µM] | -19%[87.6 µM] | -13
Cc1c(Cl)cccc1-n1ncc(C(=O)N2CCc3ccccc3C2)c1C1CCN(C(=O)OC(C)(C)C)CC1 | · | 22µM* | 4% | -15
Cc1cccc2c1O[C@H]1[C@H](CO)CN(C(=O)CCc3ccccc3)[C@@H]21 | · | · | · | 13
O=C1CCN(C[C@@H](O)COCc2ccccc2)c2ccc(F)cc2CN1Cc1ccccc1 | · | · | · | 18
CSCCNC(=O)[C@@H]1CCCN1c1nccc(Nc2ccccc2Cl)n1 | ? | -27% | 4%[12.5 µM] | 0
Cc1ccc(CNC(=O)c2ccc3c(c2)CN(Cc2ccc(N(C)C)cc2)CCO3)cc1 | 0% | ? | -11% | 10
O=C(CSCc1ccc(F)cc1)N1CCc2c([nH]c3ccccc23)C1c1ccc(Cl)cc1 (configuration not stated) | · | 10µM* | -6% | 20
O=C1c2cnc(-c3cc4ccccc4o3)nc2OCCN1CC1CC1 | ? | ? | -4%[87.6 µM] | -8
CCn1c(=O)c2c(cc(C)n2C)n(CC(=O)Nc2c(C)cccc2C)c1=O | i | ? | 28µM* | 35
SMILES | GPT2 inhibitor | SNCA expr inh | SNCA viab count | IP6K1 inhibitor
Clc1ccc2ncc(-c3cccc(NC4CNC4)n3)n2c1 | ? | 0.61µM* | -30% | -4
Nc1cc(-c2ccncc2)c[nH]c1=O | 10µM* | 16%[25.6 µM] | 3%[23.9 µM] | -8
CSc1ncccc1C(=O)NC1CC(c2cc(=O)[nH]c(N)n2)C1 (configuration not stated) | 1% | -6% | 1% | 12
Cc1noc(C)c1[S+](=O)([O-])NCCNC(=O)c1ccc(-c2cccc(C(F)(F)F)c2)cc1 | · | · | · | 21
COc1ccc(-c2nc(C3CC3)nc3c2CN(C(=O)c2ccc(C(F)(F)F)cc2)CC3)cc1 | i | ? | 10µM* | -11
CC(=O)NCC(=O)N1[C@H]2CC[C@H]1c1cc(Nc3ncc(C(F)(F)F)c(NC4CCC4)n3)ccc12 | i | ? | -21% | ·
CC1CCN(CCNC(=O)c2ccc(Cn3c(SCc4ccccc4)nc4cccnc43)cc2)CC1 | · | 5% | 10µM* | 23
Cc1ccc(-n2nc3c(=O)n(CCCC(=O)NC(C)c4ccccc4)nc(C)c3c2C)cc1 (configuration not stated) | · | 28µM* | 2% | 0
CCc1ccc2occ(CC(=O)Nc3c(C(=O)c4ccc(C)cc4)oc4ccccc34)c2c1 | · | 15% | 2% | -9
O=C(Nc1ccc(C(=O)N2CCCCC2)cc1)c1nsc2ccccc12 | · | 10µM* | -19% | 14
CCCCCCCCCCCCCC(=O)N[C@H](CO)[C@H](O)c1ccc([N+](=O)[O-])cc1 | -2% | 9.6µM* | -10% | ·
C=C(C)C(=O)OC1CC2(C)OC(=CC2=O)C(=C)CC2OC(=O)C(=C)C12 (configuration not stated) | ? | · | 12µM* | -11
COc1cccc(-n2nc(C(=O)O)cc2-c2ccc(C3CCCCC3)c(Cl)c2)c1 | -5% | · | -15% | -38*
Cc1ccc(-c2cc(C(=O)NCc3cccnc3)c3c(c2)ncn3C)cn1 | i | 6%[87.6 µM] | 9%[87.6 µM] | 10
Cc1ccc(-c2cc(N3CCCN(C(=O)c4cccc(N(C)C)c4)CC3)n[nH]2)cc1C | ? | -27% | 18µM* | -10
C#CCNC(=O)c1cc(-c2cccc(C(F)(F)F)c2)nc2c1cnn2C | · | · | · | 8
COc1ccccc1C(=O)NC1CCN(Cc2ccc(-c3ccccc3OC)cc2)C1 (configuration not stated) | · | · | · | 24
Cn1ncc2c(C(=O)NCc3ccccn3)cc(-c3ccsc3)nc21 | i | 6%[87.6 µM] | -3%[87.6 µM] | -9
Cc1cccn2c(=O)c(C(=O)NCCc3ccc(Cl)cc3)cnc12 | · | 67% | -8% | 8
C[n+]1cc2c3c(ccc2c2ccc4cc5c(cc4c21)OCO5)OCO3 | -32% | ? | 13µM*! | -19
C=CC(=O)Nc1cccc(Nc2nc(Nc3ccc(OCCOC)cc3)ncc2F)c1 | i | · | 9.5µM* | -7
CN(Cc1cc2n(n1)CCCNC2)Cc1nc(-c2ccccc2)cs1 | -13% | 8% | 3% | 5
Cc1ccccc1C(=O)N1CCC(N2C(=O)c3c(c(C)nn3-c3ccccc3)C2C2CC2)CC1 (configuration not stated) | · | · | · | 13
O=C(CN1C(=O)CCSc2ccc(S(=O)(=O)N3CCCC3)cc21)Nc1ccccc1Cl | · | 15% | 3% | -1
CCC(=O)Nc1ccc(C)cc1-c1nc2ccccc2n(CC(=O)c2ccc(C)cc2)c1=O | · | 28µM* | 17% | 24
CCNC(=O)N(C)Cc1cccc(N2CCN([S+](=O)([O-])c3c(Cl)cccc3Cl)CC2)c1F | · | · | · | -3
